The whole screen tested about 68,000 compounds, of which about 2,700 (4%) showed an effect of 50% or more. What follows is part of a selection rich in strong results, with near analogues and random picks from the rest.

The subject of the assay is Plasmodium berghei. Nature of the assay: Screen against P. berghei liver stage (PbLuc), transformed with Luciferase, at 2uM. Type of assay: functional, HepG2. As to conditions: tested at 2 uM.
On to `CCN(CC)CCNC(=O)CCc1c(C)nn(-c2ccc(Cl)cc2)c1C`, for which the INHIBITION came to 36.85%.

With `CN(C)C1(CNc2nccc(C3CCCC3)n2)CCOCC1`, the INHIBITION was found to be 1.1%.

As to `O=C([C@H]1C[C@H]2OCC[C@H]2N(Cc2ccoc2)C1)N1CCCCO1`, the INHIBITION stood at 21.77%.

On to `Brc1ccc(NCCCOC2CCOCC2)nc1`, for which the INHIBITION is recorded as -11.28%.

Consider `Cc1ccc(CN2CCC3(CC2)NC(=O)CC3c2ccccc2)s1` (centres undefined), for which the INHIBITION stood at 57.85%.

Turning to `CCc1noc(CS(=O)(=O)C(C)c2nc(C3CC3)no2)n1` (centres undefined), the INHIBITION was 57.16%.

In the case of `CC(C)CNC(=O)CNc1c(NCc2ccco2)c(=O)c1=O`, the INHIBITION was 10.93%.

With `CC(C)NC(=O)C1CCc2nnc(C(C)(C)C)n21` (centres undefined), the INHIBITION is reported as 12.84%.

Consider `O=C1O[C@@H]2CN(C3CCOCC3)C[C@@H]2N1CCc1cccc(Cl)c1`, for which the INHIBITION was 19.46%.

Turning to `COc1cc(Oc2ncccc2C(F)(F)F)ccc1CN1CCCC1`, the INHIBITION is on record as 66.12%.

For `CCN1CCN(CC(O)c2ccc(F)cc2)CC1` (centres undefined), the INHIBITION was determined as -5.15%.

Regarding `COC[C@@H]1CC[C@H]2[C@H](CCN2S(=O)(=O)c2cccc(F)c2)O1`, the INHIBITION was 9.46%.

Regarding `Cc1cc2c(cc1Cl)C=CC1(CCN(CC(=O)N3CCOCC3)CC1)O2`, the INHIBITION was determined as -4.78%.

In the case of `Cc1nc(CN2CCCC2Cn2cncn2)no1` (centres undefined), the INHIBITION is on record as -21.93%.

With `CCNCc1ccc(OCc2ccc3c(c2)OCCO3)cc1`, the INHIBITION is recorded as 12.94%.

Regarding `O=C(Cn1cc(Cl)cn1)N1CCCC(c2cc3ccccc3cn2)C1` (centres undefined), the INHIBITION stood at 36.98%.

For `Cc1noc(C)c1-c1cnc(CC2CCN(C(=O)c3cc[nH]n3)C2)cn1` (centres undefined), the INHIBITION was found to be -26.24%.

As to `CC(=O)N1C[C@@H](c2ccsc2)[C@@H]2CN(Cc3ccccc3Cl)CC[C@@H]21`, the INHIBITION turned out to be -27.6%.

With `CCN(Cc1nonc1C)C(=O)c1cc(C(F)(F)F)nn1C`, the INHIBITION turned out to be -12.5%.

Consider `CC(C)c1noc(CS(=O)(=O)CC(=O)NCc2cccs2)n1`, for which the INHIBITION came to 20.74%.

Turning to `CC(C)(C)Cc1nnc(NCc2cccc(C#N)c2)o1`, the INHIBITION was 31.51%.

With `N#Cc1ccc(OC2CCN(C(=O)c3ccccc3Cl)CC2)nc1`, the INHIBITION is 54.47%.

As for `CCNC(=O)[C@@H]1C[C@H](NC(=O)c2ccc(C)s2)CN1Cc1ccc(C)o1`, the INHIBITION was determined as -12.44%.

For `Cc1cc(C(=O)N2CCC3(CC(=O)NC3=O)C2)c(-c2ccccc2)o1` (centres undefined), the INHIBITION is 15.87%.

For `COCCO[C@@H]1C[C@H]2CN(C(=O)c3cnccn3)CCN2C1`, the INHIBITION is listed as -1.27%.

In the case of `Cc1ncsc1CN1Cc2cn(C)nc2C(COCC2CC2)C1` (centres undefined), the INHIBITION was -64.59%.

`COCC(=O)N1CCC2(CCC(C(=O)N3CCCC3)O2)CC1` (centres undefined): the INHIBITION is on record as 41.38%.

As for `O=C(Nc1ccccc1)c1nn(C2CCS(=O)(=O)C2)c2c1CCCC2` (centres undefined), the INHIBITION was found to be 73.37%.

In the case of `O=C(NC1CC1)c1ccc2ccc(N3CCN(CC4CC4)CC3)n2c1`, the INHIBITION is given as -36.7%.

As for `Cc1ccsc1CN1CCn2c(COc3cccnc3)cnc2C1C` (centres undefined), the INHIBITION was 3.63%.

For the compound `O=C(NCc1ccccc1)c1nc2c(o1)CN(C(=O)c1cccnc1)C2`, the INHIBITION turned out to be 36.75%.

For the compound `CCN(CC)C(=O)c1ccn(COc2ccc(F)cc2)n1`, the INHIBITION worked out at 17.7%.

For the compound `CC(C)N1CCCC(C(=O)N2CCN(c3nsc4ccccc34)CC2)C1` (centres undefined), the INHIBITION is given as -52.08%.

For `CN(CC(N)=O)Cc1ccc(F)cc1Cl`, the INHIBITION is reported as -6.61%.

In the case of `CC(Cn1cncn1)NCc1nncn1C1CCCCC1` (centres undefined), the INHIBITION was determined as -28.93%.

As for `COC(=O)C(c1cc(F)ccc1F)N(C)C(=O)c1cnc(C)cn1` (centres undefined), the INHIBITION amounted to 60.09%.

For `Cc1nc(CN(C)C2CCCN(c3ccccc3)C2)no1` (centres undefined), the INHIBITION is on record as 74.35%.

In the case of `Cc1nc(C)n(CC2CCCN(Cc3cccc(F)c3F)C2)n1` (centres undefined), the INHIBITION was 2.18%.

On to `c1cnnc(N[C@@H]2CC[C@@H]3CN(Cc4c[nH]c5ccccc45)C[C@@H]32)c1`, for which the INHIBITION was -2.96%.

Regarding `CCn1nc(C)c(C(C)NC(=O)c2cccc(NCC(=O)O)c2)c1C` (centres undefined), the INHIBITION turned out to be -6.64%.

Consider `Cc1nc(C)n(C2CCCN(C(=O)CCCc3ccccn3)C2)n1` (centres undefined), for which the INHIBITION came out at 70.27%.

Regarding `C1CCC(NCC2(N3CCOCC3)CCSC2)C1` (centres undefined), the INHIBITION is given as -20.95%.

`O=C(NCCNS(=O)(=O)c1cccc(Cl)c1)C1CCCO1` (centres undefined): the INHIBITION was 1.27%.

For the compound `CC(CNC(=O)N1CCNC(=O)CC1)Cc1cccs1` (centres undefined), the INHIBITION turned out to be 57.59%.

Regarding `C=c1occc1=C1NC(c2cccc(CN3CCOCC3)c2)=NO1`, the INHIBITION was 1.42%.

`CC1CCN(CCCNC(=O)NC(C)c2nncn2C)CC1` (centres undefined): the INHIBITION is 6.3%.

On to `Cc1cc(C2CCCCN2C(=O)CN2C(=O)OC(C)(C)C2=O)no1` (centres undefined), for which the INHIBITION is listed as 13.51%.

For `CCC(=O)NCc1cc(Br)c(OC)c(OC)c1`, the INHIBITION is given as -11.19%.

Turning to `O=C(NC[C@]1(O)CCN(Cc2ccsc2)C[C@H]1O)c1c[nH]cn1`, the INHIBITION came out at 69.45%.

Turning to `O=C(Nc1ccccc1)C1CN(C(=O)c2cccs2)CC12CCOCC2` (centres undefined), the INHIBITION is on record as -36.65%.

`CC(C)(CN1CCC(Cc2ccc(CO)cc2)C1)N1CCOCC1` (centres undefined): the INHIBITION worked out at -57.88%.

Consider `CC(CNC(=O)CCCn1cncn1)N1CCc2ccccc2C1` (centres undefined), for which the INHIBITION is -48.63%.

Regarding `COc1ccc(C2=Nn3c(CCN)nnc3-c3ccccc3C2)cc1`, the INHIBITION came out at 54.73%.

For `COc1ccc(S(=O)(=O)NC(=O)COC2CCCC2)cc1`, the INHIBITION is on record as -43.47%.
